VACV Venus inh: qHTS for Stage-Specific Inhibitors of Vaccinia Orthopoxvirus: Venus Reporter Primary qHTS; Vaccinia virus Venus reporter expression, fluorescence; Potency, µM (series often up to 36.5 µM), inactives show at the top dose activity change, negative = inhibition, actives largely listed as inhibitors; 330,000 compounds, 0.46% hits; calls by dose curve; tested in A549 cells; note: potency is the fitted concentration of half-maximal effect; nearly all actives have a fitted effect of over 30% in size
HCV inh: qHTS Assay for Inhibitors of Hepatitis C Virus (HCV) | 340,000 compounds, 3.4% hits | Potency, µM (titrated, usually from 41.8 µM), for inactives: at the top dose activity change, negative = inhibition, usual class: inhibitors | Huh7.5.1 HCVcc-Cre infection, luciferase reporter, 44 h; note: potency is the fitted concentration of half-maximal effect
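Reporter virus HCVcc-Cre (~0.5 moi) infects cells exposed to compound; seeding density 1,000 cells/well with 4 h settling beforehand. Luminescence, 15 sec read, taken 44 h post-infection following a 15 min RT substrate incubation.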
FMDV inh: High Throughput Screening for Foot and Mouth Disease Virus Antivirals | 410,000 compounds, 1.2% hits | Potency, µM (titrated, usually from 57.9 µM), inactives show at the top dose activity change, negative = inhibition, actives largely listed as inhibitors | AID 1159524, 2015 | FMDV antiviral cell-based qHTS; calls by dose curve; tested in HEK293T cells; note: read-out not given here; potency is the fitted concentration of half-maximal effect; nearly all actives have a fitted effect of over 45% in size
VACV mCherry inh: qHTS for Stage-Specific Inhibitors of Vaccinia Orthopoxvirus: mCherry Reporter Primary qHTS; Vaccinia virus mCherry reporter infection, fluorescence; Potency, µM (series often up to 36.5 µM), for inactives: at the top dose activity change, negative = inhibition, hits mostly inhibitors; 310,000 compounds, 0.63% hits; AID 720579, 2013; calls by dose curve; tested in A549 cells; note: potency is the fitted concentration of half-maximal effect; nearly all actives have a fitted effect of over 35% in size
Sm TGR block: qHTS Assay for the Inhibitors of Schistosoma Mansoni Peroxiredoxins. 360,000 compounds, 3% hits. purified TGR, DTNB reduction, TNB absorbance 405 nm. Potency, µM (series often up to 114 µM), without a hit: at the highest dose activity change, negative = inhibition, usual class: inhibitors. Schistosoma mansoni thioredoxin glutathione reductase (TGR), Q962Y6; note: potency is the fitted concentration of half-maximal effect; nearly all actives have a fitted effect of over 60% in size
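Kinetic colorimetric format: TGR-catalysed, NADPH-driven DTNB reduction monitored via TNB absorbance. Enzyme dispensed at 20 nM; compound exposure 15 min at room temperature before reaction start.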
HCMV antiviral: qHTS Assay for inhibitors of the human cytomegalovirus (HCMV); HFF cells, HCMV-luciferase reporter, 72 h; active compounds read low; activity change, negative = inhibition, % at 57.5 µM; 410,000 compounds, 4.5% hits; AID 1259415, 2018; in the data active = activity change below about -60%; inconclusive = no clear call, values can overlap the other calls; inactive = above about -39%
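Luciferase read-out from HCMV-luciferase-infected HFFs (MOI 1 PFU/cell) 72 h post infection at 37C; compounds added after 16 h cell attachment; activity normalized between buffer-only basal and Salinomycin (10uM) inhibitor controls.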
* hit, by the source's call; i = inactive; ? = inconclusive; · = not tested or not shown; [ ] = remark or other dose. A selection: hits, their analogues and other compounds. The true share with any hit is near 9.3%. Unless noted, calls come from the whole dose curve; as a rule, active = well fitted curve in the direction sought with a large enough effect; inconclusive = small, poorly fitted or top-dose-only effect, or another doubt; inactive = no such curve, though single readings can be large; an effect the other way counts as inactive or inconclusive. % is set by controls: 0 for no effect and ±100 for the full control effect.

SMILES | VACV Venus inh | HCV inh | FMDV inh | VACV mCherry inh | Sm TGR block | HCMV antiviral
COc1cc(Nc2nc(-c3ccccc3)c3cc(C)ccc3n2)cc(OC)c1OC | -21% | 10µM* | ? | -29% | 40µM* | 97
COc1ccc(-c2nc(Cc3ccc(Cl)cc3)no2)cc1OC | -20% | ? | -6% | · | -6% | -74*
CN1CCN(c2ccc(CNC(=O)C3Cc4c(-c5ccc6c(c5)OCO6)ccnc4O3)cc2)CC1 (configuration not stated) | -23% | · | -19% | i | · | 17
Cc1nc(N2CCN(C(=O)c3ccco3)CC2)c2c3c(sc2n1)CC(C)CC3 (configuration not stated) | · | 13µM* | ? | · | 0% | ?
Cc1ccccc1NC(=O)c1nn(C)c(C(=O)Nc2ccccc2C)c1[N+](=O)[O-] | · | -24% | -11% | · | 5% | 18
O=C(NC(=S)Nc1ccc(CN2CCCCC2)cc1)c1ccco1 | 4% | 10% | 17% | i | · | -31
COc1ccc(C(=O)C2CCCN(S(=O)(=O)c3ccc(C(C)=O)cc3)C2)c(C)c1 (configuration not stated) | · | 10µM* | ? | · | 10% | -36
COCCN(C(=O)COC(=O)CC1CCCCC1)c1c(N)n(Cc2ccccc2)c(=O)[nH]c1=O | · | 10% | -3% | · | -13% | -21
c1ccc(CNc2c(-c3cccc(SC4CCCCC4)c3)nc3ccccn23)cc1 | ? | -18% | 22µM* | -18% | · | -35
COc1cccc(-c2cccc3c2NC(=O)C3(C)Cc2cccc(F)c2)c1 (configuration not stated) | 4% | · | 35µM* | 7% | · | 8
CCOC(=O)C1=CN(Cc2cccc(F)c2)S(=O)(=O)N(CC)C1c1ccccc1 (configuration not stated) | -16% | 0.56µM* | -1% | ? | · | -10
Cn1c(SCC(=O)Nc2ccccc2)nnc1-c1ccccc1 | -7% | · | 29% | -3% | 10% | -9
CC(C)(C)c1ccc(O)c(N=Cc2cc(Br)ccc2O)c1 | -25% | -4% | ? | -14% | -16% | -37
O=C(Nc1ccc(Cc2ccncc2)cc1)c1ccc(S(=O)(=O)N2CCOCC2)cc1 | ? | ? | 18µM* | ? | 4% | -73*
CCCC(=O)Nc1ccc(Cl)c(NC(=O)c2cccc(OC)c2)c1 | -16% | ? | -5% | -13% | 8.9µM* | -79*
CNC(=O)CSc1nnc(-c2ccco2)n1-c1ccccc1 | -3% | 12% | 20% | i | -1% | -1
O=C(/C=C/c1ccc(-c2ccccc2)cc1)NCc1cccnc1 | -17% | -12% | 32% | -9% | 0% | 27
COc1cc(/C=N/n2nnnc2N)ccc1OC(C)C | -1% | -1% | -5% | i | -13% | 52
O=C1NCCCc2c1oc1ccc(O)cc21 | · | 11% | 52% | · | 9% | -63*
CCc1cc(C(=O)NC2CCCc3c2cnn3-c2ccc(F)cc2F)no1 (configuration not stated) | -28% | · | ? | ? | · | -71*
CC(C)C[C@@H](CN1CCC[C@@H]1CN1C(=S)NC[C@@H]1Cc1ccc(O)cc1)N1C[C@H](Cc2ccc(O)cc2)N(CC2CCCCC2)C1=S | -29% | · | -17% | -22% | · | -100*
CN(Cc1ccc(OC(F)F)cc1)C(=O)C1CCN(S(=O)(=O)c2ccc3c(c2)OCCO3)CC1 | · | 6.3µM* | ? | · | -7% | -36
Cc1cc2nccc(-c3ccc(OCCCF)cc3)n2n1 | · | ? | -16% | · | 1% | -61*
Cc1ccc(Cn2ccc(NC(=O)CCSc3nc(-c4ccco4)cc(C(F)(F)F)n3)n2)cc1 | ? | 11µM* | ? | · | -21% | 35
O=C(Cc1ccccc1)N/N=C/c1ccccn1 | -18% | 18% | · | -3% | · | -84*
SMILES | VACV Venus inh | HCV inh | FMDV inh | VACV mCherry inh | Sm TGR block | HCMV antiviral
Cc1ccccc1OCC(=O)NS(=O)(=O)c1ccc(Cl)cc1 | -8% | 17% | -12% | -19% | 4% | 5
COc1ccccc1NS(=O)(=O)c1cc(NC(=O)c2ccccc2C)ccc1N1CCOCC1 | -16% | -8% | 67% | -17% | · | -14
CCc1nnc(NS(=O)(=O)c2ccc(NC(=O)c3ccccc3C)cc2)s1 | · | 14% | -6% | · | 1% | ?
Cc1nn(C)cc1CN(C)C(=O)c1cc2nc(-c3ccco3)cc(C(F)(F)F)n2n1 | -26% | -9% | 0% | · | 35µM* | -17
CCOC(=O)N1CCc2c(sc(NCc3ccc(OC)c(OC)c3OC)c2C(=O)Nc2ccc(OC)cc2OC)C1 | -3% | · | ? | -15% | -29% | -80*
Cc1ccccc1N(CC(=O)NCCSCc1ccco1)S(C)(=O)=O | -3% | -3% | · | -8% | 22µM* | -15
Cc1ccc(N2C(=O)NC(=O)/C(=C\C=C\c3ccco3)C2=O)cc1C | 28% | ? | ? | -2% | 25µM* | -102*
Cc1c(OCC(=O)NC2CC(C)(C)NC(C)(C)C2)ccc2c1oc(=O)c1ccccc12 | · | 2µM* | -12% | · | -6% | -15
Cc1ccc2nc(C3CCCCC3)c(Cc3ccccc3C(F)(F)F)n2c1 | -20% | · | -24% | i | · | -70*
Cc1ccc2nc(N(CCCN(C)C)C(=O)c3ccc(S(=O)(=O)N4CCc5ccccc5C4)cc3)sc2c1 | ? | ? | ? | ? | 2% | -103*
NS(=O)(=O)c1ccc(NC(=S)Nc2ccc(S(=O)(=O)N3CCCC3)cc2)cc1 | -4% | 9% | 36% | -13% | 25µM* | -32
Cc1[nH]c2ccccc2c1C(c1ccccn1)c1c(C)[nH]c2ccccc12 | -3% | -16% | -21% | -10% | 5.6µM* | 39
Cc1cc(-c2ccco2)c(C#N)c2nc3ccccc3n12 | 6% | ? | 4% | 7% | 28µM* | -30
Cc1sc(N/N=C/c2cccnc2)nc1-c1ccccc1 | · | ? | ? | · | ? | -65*

Compound activity (PubChem)
